Bioassay records (PubChem)
L major viab: Leishmania major promastigote growth inhibition. 200,000 tested, 9% active. AID 1063. Leishmania major promastigotes, resazurin fluorescence viability. inhibition, % at 10 µM; in the data active = inhibition above about 50%;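 also: promastigotes grown with compound for 44 hours at 28 °C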
Insulin prom inh: TRM-6 insulin promoter activity inhibition; 130,000 tested, 0.9% active; inhibition, % at 2 µM; AID 1273; TRM-6 cells (human fetal islet line), insulin promoter-eGFP reporter, imaging; reporter expression induced with tamoxifen;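 active = inhibition above the mean plus 3 SD, with well images judged a real hit on visual review, cut at about 60% in these data, passing the limit was not always enough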
Cl transport mod: KCC2 (human) Cl- transport modulation; 190,000 tested, 2.2% active; B-score of Tl+ flux slope (higher = more flux/activation; lower = inhibition) at 10 µM; Q9H2X9; AID 1456; KCC2 cells, thallium flux FluoZin-2 fluorescence;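 active = thallium flux slope and its plate-corrected score both differing from the plate sample mean at a set confidence after two filtering rounds, in either direction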;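 also: slope of fluorescence scaled to starting intensity during 10 to 20 s after thallium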
WT yeast gro inh: growth inhibition of WT yeast, mitochondrial fusion screen. AID 1362. mitochondrial fusion phenotypic screen, WT strain. inhibition, % at 10 µM. 190,000 tested, 2.1% active; in the data active = inhibition above about 58%; tested in S. cerevisiae
Ins promoter up: MIN6 insulin promoter up-regulation | MIN6 insulin promoter-GFP reporter, high-content imaging; active compounds read high | z-score at 5 µM | 190,000 tested, 0.3% active;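 active = z-score above 3 at 5 µM with at least 500 cells counted in the well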
ROMK primary: human ROMK K+ channel modulation, primary screen; Tet-inducible ROMK, thallium flux fluorescence; actives lie on both sides; B-score at 10 µM; 130,000 tested, 2% active; AID 1918;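 active = signal ratio slope over the read window, or its plate-corrected B-score, at least 3 SD from the plate mean, either direction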;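 also: B-score of the F/F0 ratio slope over 7 to 12 s after thallium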
Target sequence (P48048 whole entry, looked up): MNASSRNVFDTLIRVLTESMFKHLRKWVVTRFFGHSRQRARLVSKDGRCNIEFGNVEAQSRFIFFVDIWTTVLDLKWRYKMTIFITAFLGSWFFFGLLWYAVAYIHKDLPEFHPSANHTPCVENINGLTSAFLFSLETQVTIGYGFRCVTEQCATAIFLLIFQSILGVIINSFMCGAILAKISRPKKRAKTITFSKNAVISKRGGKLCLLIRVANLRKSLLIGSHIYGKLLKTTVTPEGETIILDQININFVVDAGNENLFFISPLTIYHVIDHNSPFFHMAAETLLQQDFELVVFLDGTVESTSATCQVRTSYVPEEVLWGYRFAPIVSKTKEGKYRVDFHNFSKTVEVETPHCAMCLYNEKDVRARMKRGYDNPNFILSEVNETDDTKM
Active calls of the source: *; i = inactive; / = no result given. This is a sample that favours compounds with a hit; in the whole collection about 12% have one here.

SMILES	L major viab	Insulin prom inh	Cl transport mod	WT yeast gro inh	Ins promoter up	ROMK primary
COc1cc2c(c3oc(-c4ccccc4)cc(=O)c13)C=CC(C)(C)O2	42	/	-0.24	45	-2	/
O=C(CN1CC(c2ccccc2)CC1=O)Nc1ccc2c(c1)OCO2 (stereo not given)	-8	30	-1	1	-1.1	0.62
Cc1ccc(NC(=O)C(=O)NNC(=O)c2cccs2)cc1	7	17	43*	1	-0.76	2.9*
Cc1cccc2cc(C(c3nnnn3CC3CCCO3)N3CCc4ccccc4C3)c(=O)[nH]c12 (stereo not given)	27	/	/	8	-0.29	-0.55
CN=c1sc2ccccc2n1CC(O)COc1ccccc1 (stereo not given)	28	/	/	21	-0.6	-1.6
O=S(=O)(Cc1ccccc1)N1CCC(N2CCN(c3ccccc3)CC2)CC1	98*	/	-1.3	4	0.19	/
CC1CCN(C(C(=O)Nc2ccc3c(c2)OCO3)c2ccccc2)CC1 (stereo not given)	14	/	-1.8	3	0.29	/
COc1cc(C)c(NC(c2ccccc2)c2ccccc2)cc1OC	91*	11	-1.5	53	-0.8	0.15
N#CCCN(/N=C/c1cccnc1)C1=NS(=O)(=O)c2ccccc21	17	57	-0.22	-13	0.58	/
CCOc1ccc(NC(=O)CCC(=O)NNC(=O)Nc2cccc(Cl)c2)cc1	-6	/	0.26	-4	0.19	0.31
O=C(CSc1nnc(-c2ccccc2)n1Cc1ccco1)Nc1ccc2c(c1)OCCO2	37	/	/	21	0.11	/
CCOC(=O)CC(NC(=O)Cc1ccc(F)cc1)c1ccccc1Cl (stereo not given)	34	-69	-0.24	11	0.34	-0.18
Cc1ccc(NC(=S)NC2CC3CCC(C2)N3Cc2ccco2)c(C)c1 (stereo not given)	89*	-26	/	16	0.27	/
CC1CCCC(NC(=O)COC(=O)c2cccc(NS(=O)(=O)/C=C/c3ccccc3)c2)C1C (stereo not given)	53*	30	-0.031	-14	1	/
Cc1ccc(NC(=S)NCCN(C2CCCCC2)C2CCCC2)cc1C	64*	/	-0.18	43	0.36	-1.8
COc1ccc(Br)cc1/C=N/NC(=O)Cn1nnnc1N	/	/	0.068	/	-0.19	-0.055
CCCc1c(C)nc2c(OC)cccc2c1SCC(=O)O	-5	12	0.0065	-6	-0.36	-0.28
COc1cc(CNC2CCCC2)cc(Cl)c1OCc1ccccc1F	100*	-6	0.71	-25	0.87	-2.7
CCOc1ccc(NC(=S)N(CCc2c(C)[nH]c3ccc(C)cc23)Cc2ccco2)cc1	73*	-10	0.51	67*	-1	2.2
Cc1noc(C)c1C(=O)Nc1c(F)cc(F)cc1Br	-1	-15	1.6	-10	0.11	/
OC(COc1ccccc1)CN1CCCCCC1 (stereo not given)	-1	0	-0.066	-10	-0.01	-0.26
COc1ccc(C2N(c3ccc(Cl)cc3)N=C(C(C)=O)N(C)N2C(C)=O)cc1 (stereo not given)	58*	/	-1.4	67*	-0.13	-0.012
O=C(CCS(=O)(=O)c1ccccc1)Nc1nc(-c2ccccn2)cs1	92*	/	-1.6	16	/	/
O=C(N/N=C/c1ccc(-c2cccc([N+](=O)[O-])c2)o1)c1cccs1	-1	/	-0.22	17	-1.4	0.091
O=C(/C=C/c1ccc(OCc2ccccc2)c(OCc2ccccc2)c1)c1cccnc1	100*	-5	-0.18	0	-0.5	/
SMILES	L major viab	Insulin prom inh	Cl transport mod	WT yeast gro inh	Ins promoter up	ROMK primary
CC(c1ccc(C(C)(C)C)cc1)S(=O)CC(O)CO (stereo not given)	-10	8	0.55	0	0.34	0.91
CN(C)C(=O)C1C2NC(=S)N(c3ccccc3)C1(C)Oc1ccccc12 (stereo not given)	-2	13	-0.033	-5	0.74	0.86
CC(=O)C(Cc1ccccc1)NC(=O)CN1CCc2ccccc2C1 (stereo not given)	11	-33	-0.14	0	-0.48	-0.15
N#CC1=C(Nc2ccccc2Cl)SC(c2ccccc2O)NC1=O (stereo not given)	/	/	-1.5	/	0.63	/
O=C(Oc1c(Cl)cc(Cl)c2cccnc12)c1cccc([N+](=O)[O-])c1	70*	-9	51*	56	-0.84	-0.29
CC(C)(C)c1nc2ccccc2[nH]1	19	80*	1.1	0	1.4	1.1
COc1cccc(N2CCN(CC(=O)c3c[nH]c4ccc(OC)cc34)CC2C)c1 (stereo not given)	73*	48	0.042	4	-0.11	/
CCN1/C(=C/C(C)=C/c2sc3ccccc3[n+]2CC)Sc2ccccc21	100*	i	-0.038	89	-3.5	-1.2
FC(F)(F)c1cnc(/C=C/Nc2ccccc2Cl)c(Cl)c1	-3	-44	-0.033	24	/	/
CCOc1ccc(/C=C(\C#N)C(=O)NCC2CCCO2)cc1OCC (stereo not given)	64*	22	-1.4	-18	-0.15	-1
